Out of some 65,000 compounds screened, about 3,600 (5.5%) were called active. What follows is part of a selection rich in actives, with near analogues and random picks from the rest. Values without a mark were called inactive.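 Rule for the calls: active = at 10 µM, mean starting fluorescence two-fold or more over control wells; inactive = the rest.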

This assay is described as follows: intrinsic fluorescence of library compounds, ex339/em460 – biochemical, MLSMR library, data from DPM-DC assay, artefact control, profiling panel (AID 709).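 Note: signal is the first read of a kinetic run.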 As to conditions: compound autofluorescence, ex339/em460 nm, NADH buffer; at 10 µM; active compounds read high; 1 = no-compound wells, NADH background.
On to `C=CCn1c(C)cc(C(=O)CN2C(=O)c3ccccc3C2=O)c1C`, for which the fluorescence fold increase is 1.04.
For `COc1ccc(S(=O)(=O)N(CCCN2CCCC2=O)Cc2cc3c(C)ccc(C)c3[nH]c2=O)cc1`, the fluorescence fold increase was 1.97.
For the molecule `C=CCNc1nnc(C)c2ccccc12`, the fluorescence fold increase is 1.09.
As for `CC(C)C(c1nnnn1C1CCCC1)N1CCN(c2ccccc2F)CC1` (stereo not given), the fluorescence fold increase was 1.02.
As to `CC(=O)N=c1ncn(CC(COC(C)=O)OC(C)=O)c2nc[nH]c12` (stereo not given), the fluorescence fold increase is 1.07.
Take `CC(=O)Nc1cc2ccc(OC(C)=O)cc2oc1=O`: the fluorescence fold increase is 2.1 (active).
For `Cc1cc(C)n(-c2nc(SCC(=O)N3CCCC3)c3c4c(sc3n2)CCCC4)n1` the value was 1.3.
Under `CN(c1ccccc1)c1ccc(/C=c2\s/c(=C(/C#N)C(=O)C(C)(C)C)n(Cc3ccco3)c2=O)cc1` stands 0.95; under `CCCCC(=O)N1CC2(C)CN(C(=O)CCCC)CC(C)(C1)C2=O`, 1.09.
In the case of `COCCCNC(=O)c1ccc2c(c1)ncn2-c1ccccc1OC`, the fluorescence fold increase was 1.07.
Under `COc1cc2[nH]c(=O)n(CCC(=O)NC3CCN(Cc4ccccc4)CC3)c(=O)c2cc1OC` stands 1.46.
Under `CCOc1cccc(=O)c2c(C)n(CC3CCCO3)c(C)c12` (stereo not given) stands 1.05.
Under `CCOC(=O)N1CCN(C(=O)CN(C2CCCCC2)S(C)(=O)=O)CC1` stands 1.07.
Take `Cc1noc(C)c1COC(=O)Cn1c(C)nc2ccccc21`: the fluorescence fold increase is 1.09.
In the case of `CCCC(=O)Nc1cccc(-c2cn3ccsc3n2)c1`, the fluorescence fold increase was 1.09.
With `CNC(=O)Nc1cc(C(C)(C)C)no1`, the fluorescence fold increase is 1.07.
Under `COc1ccc(-c2ccc(-c3noc(-c4ccncc4)n3)c(OC)n2)cc1` stands 3 (active).
On to `CCc1c(C)nc2cc(-c3cccs3)[nH]n2c1=O`, for which the fluorescence fold increase is 2.07 (active).
For `CC(C)Oc1ccc(C(=O)Nc2cc(=O)n(C)c(=O)n2C)cc1` the value was 1.01.
For `Cc1ccc(C(=O)OCC(=O)NCc2ccc3c(c2)OCO3)s1` the value was 0.99; for `CCOc1c(OC)cc(C2C(C#N)=C(N)Oc3n[nH]c(-c4ccncc4)c32)cc1OC` (stereo not given), 1.13; for `CCOc1ccc2[nH]c(=O)c(CN(Cc3nnnn3Cc3ccccc3)CC3CCCO3)cc2c1` (stereo not given), 2.24 (active).
With `O=C(c1cccs1)N1CCN(C(=O)N2CCOCC2)CC1`, the fluorescence fold increase is 1.11.
On to `Cc1ccc(S(=O)(=O)NCCN2CCOCC2)cc1C`, for which the fluorescence fold increase is 1.15.
Under `CNC(=O)NCCN1CCCC1=O` stands 1.05.
Turning to `Cc1cc(C)nc(N(C#N)CC(=O)Nc2ccccc2)n1`, the fluorescence fold increase is 1.1.
In the case of `CCCCc1nccn1CCn1ccnc1CCCC`, the fluorescence fold increase was 1.03.
As for `CC1Oc2ccccc2N(Cc2cccnc2)C1=O` (stereo not given), the fluorescence fold increase is 1.14.
Take `CCN(CC)S(=O)(=O)c1cccc(C(=O)Nc2cc(C)nn2-c2nc(C)cc(C)n2)c1`: the fluorescence fold increase is 1.03.
Under `CCOC(=O)/C=c1\s/c(=C\c2ccccc2OC)c(=O)n1CC(=O)N1CCOCC1` stands 1.14; under `CCOc1ccc(-c2nnc3ccc(SC)nn23)cc1`, 1.17; under `CCOC(=O)CSC1=C(C#N)C(c2sccc2C)CC(=O)N1` (stereo not given), 1.13.
Under `CCOC(=O)c1c(C)n(C)c2ccc(OC)c(NC(=O)CN3CCC4(CC3)OCCO4)c12` stands 1.04; under `O=P(O)(CP(=O)(c1ccccc1)c1ccccc1)c1ccccc1`, 1.13.
Under `C=CCNc1nnc(SCC(=O)N2CCCCC2)c2ccccc12` stands 2.26 (active); under `O=C(Nc1ncc2c(n1)CC(c1ccco1)CC2=O)c1ccc(Cl)cc1` (stereo not given), 1.05; under `O=C(CCOc1ccccc1)NCc1ccccc1`, 1.
In the case of `COC(=O)C1=CN(C)C=C(C(=O)OC)C1c1ccc(Cl)cc1Cl`, the fluorescence fold increase was 2.14 (active).
For `COc1ccc(-c2cc(C(F)(F)F)n3nc(C(=O)N4CCOCC4)c(Cl)c3n2)cc1` the value was 1.17; for `O=C1c2ccccc2C(O)N1Cc1ccccc1Cl` (stereo not given), 1.04; for `COc1ccc2oc(=O)c(C(=O)N3CCCc4ccccc43)cc2c1`, 1.09.
For `CC(=O)Cc1nsc(NC(=O)c2ccc(COc3ccc(C)cc3)o2)n1` the value was 1.06; for `NC(=O)CSC1=Nc2ccccc2C2=NC(CCC(=O)NCc3ccc(F)cc3)C(=O)N12` (stereo not given), 3.51 (active); for `O=C(Nc1c2c(nn1-c1ccc(F)cc1)CS(=O)C2)C12CC3CC(CC(C3)C1)C2` (stereo not given), 1.05.
Turning to `CCCc1[nH]nc2c1C(c1c(C)nn(-c3ccccc3)c1Cl)C(C#N)=C(N)O2` (stereo not given), the fluorescence fold increase is 1.09.
Under `CCCC(=O)N(CCc1ccccc1)Cc1nc2ccccc2c(=O)[nH]1` stands 1.13; under `COc1cc2cc(CN(CCN3CCCC3)C(=O)Nc3ccccc3Cl)c(=O)[nH]c2cc1OC`, 2.13 (active).
Under `CC(=O)NC1=NC(=O)CS1` stands 1.08; under `CCc1c(C)sc(NC(=O)c2ccc(Br)o2)c1C(=O)OC`, 2.8 (active); under `Cc1ccccc1S(=O)(=O)Cc1ccc(C(=O)NCCN2CCCCC2C)o1` (stereo not given), 1.1.
With `COc1ccc(-n2ncc3c(N4CCCc5ccccc54)ncnc32)cc1`, the fluorescence fold increase was 2.48 (active).
Under `COc1ccc(CC(=O)Nc2ccc(-c3nnc(-c4ccccc4)o3)cc2)cc1` stands 2.23 (active); under `COc1cc(NS(=O)(=O)c2ccccc2)ccc1-n1nc(C)cc1C`, 1.12; under `COC(=O)c1[nH]c2ccccc2c1NC(=O)CN1CCCc2ccccc21`, 1.14.
With `CCOC(=O)c1ccn(-c2nc(-c3ccco3)cc(C(F)(F)F)n2)n1`, the fluorescence fold increase is 2.09 (active).
As for `CCOc1ccc(S(=O)(=O)n2ccnc2)c2ccccc12`, the fluorescence fold increase is 1.04.
For `O=C(Cc1ccccc1)n1nc(-c2ccccc2)nc1NCc1ccco1`, the fluorescence fold increase is 1.13.
For `N#Cc1c2c(c(N3CCN(CCO)CC3)n3c1nc1ccccc13)CCCC2` the value was 1.53.
For `CCc1nnc(NC(=O)c2c(O)c3c([nH]c2=O)CCCC3)s1` the value was 1.12; for `CC(C)C(NC(=O)c1cccc(S(=O)(=O)N2CCOCC2)c1)C(=O)NCCc1ccccn1` (stereo not given), 1.06.
For `Cc1oc(C)c(C(=O)NCCCC(=O)O)c1C(=O)NCCCC(=O)O` the value was 1.14; for `OC1CN=C2Sc3ccccc3N2C1` (stereo not given), 1.06.
On to `COc1ccc(N2C(=O)c3cccc4cccc(c34)C2=O)nn1`, for which the fluorescence fold increase was 1.57.
Under `COC(=O)c1cnn2c(C(F)(F)F)cc(-c3ccco3)nc12` stands 2.46 (active); under `Cc1cccc(OCc2nnc(SCn3nnc4ccccc4c3=O)o2)c1`, 1.07.
